Bioassay records: PubChem, National Center for Advancing Translational Sciences (NCATS)
ELG1 genotox – induces genotoxicity in HEK293T cells with luciferase-tagged ELG1 | HEK293T ELG1-luciferase reporter, luminescence, 16 h | Potency, µM (doses to about 46 µM), for the others: top-dose activity change, positive = activation, hits mostly activators | hit rate 1.3% among 330,000 | AID 504466; further: % of control where 0% means no effect; nearly all actives have a fitted effect of over 60% in size
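16 hr compound incubation (37 °C, 5% CO2) of HEK293T cells carrying luciferase-tagged ELG1; luciferase then measured by ONE-Glo luminescence after 30 min at RT.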
Luc counter – blocks Kinase-Glo luciferase, a counter-screen artifact; Q27757; Potency, µM (top dose mostly 38.3 µM), inactives show at the top dose activity change, negative = inhibition, usual class: inhibitors; AID 1379; hit rate 0.28% among 200,000; Kinase-Glo luciferase, ATP luminescence, 8 min; further: on the % scale 0 is the no-effect control and ±100 the full control effect; nearly all actives have a fitted effect of over 60% in size
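Compound is pinned into ATP-containing buffer (10 uM ATP, imidazole pH 7.2, 7 mM MgCl2). Kinase-Glo luciferase reagent is then added. Light output is recorded following an 8-min room-temperature incubation.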
NPC1 prom act – NPC1 promoter activation; Huh7 NPC1 promoter luciferase reporter, 24 h; hit rate 2.4% among 320,000; AID 485313; Potency, µM (doses to about 9.22 µM), for inactives: at the highest dose activation, usual class: activators; further: % of control where 0% means no effect; nearly all actives have a fitted effect of over 60% in size
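Readout is luciferase luminescence, reflecting NPC1 promoter activation in stably transfected Huh7 cells after 24 h compound exposure at 37 °C in reduced-serum medium with 10% FBS.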
FLuc modulator – inhibits or activates purified firefly luciferase, miR-21 counter-screen; Potency, µM (highest dose often 57.5 µM), for the others: at the top dose activity change, negative = inhibition, usual class: inhibitors; hit rate 6.9% among 360,000; purified FLuc, Km substrates, luminescence inhibition; P08659; AID 588342;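 further: plate controls were vehicle for no effect and reference inhibitor for full effect; nearly all actives have a fitted effect of over 55% in size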
Target sequence (P08659 whole entry, looked up): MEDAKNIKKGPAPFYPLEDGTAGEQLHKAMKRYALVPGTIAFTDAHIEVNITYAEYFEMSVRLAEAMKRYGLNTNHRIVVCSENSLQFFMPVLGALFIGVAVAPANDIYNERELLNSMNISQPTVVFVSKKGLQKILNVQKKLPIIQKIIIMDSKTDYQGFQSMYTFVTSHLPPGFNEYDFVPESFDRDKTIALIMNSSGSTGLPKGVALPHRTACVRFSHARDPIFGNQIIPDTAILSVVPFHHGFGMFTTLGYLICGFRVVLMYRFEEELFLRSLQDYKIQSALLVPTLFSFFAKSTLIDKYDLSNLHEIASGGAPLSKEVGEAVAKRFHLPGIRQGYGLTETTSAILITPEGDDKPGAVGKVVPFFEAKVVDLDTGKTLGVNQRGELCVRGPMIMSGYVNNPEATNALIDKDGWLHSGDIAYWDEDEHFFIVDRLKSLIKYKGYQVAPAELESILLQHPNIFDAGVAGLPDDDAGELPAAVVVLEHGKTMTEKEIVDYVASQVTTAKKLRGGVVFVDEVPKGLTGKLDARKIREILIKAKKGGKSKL
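Purified P. pyralis luciferase (10nM final) with 10uM D-luciferin and 10uM ATP (Km levels) in 50mM Tris acetate pH 7.5, 10mM Mg acetate, 0.01% Tween-20, 0.05% BSA; qHTS 6-point titration, ~60 µM downward; luminescence read.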
Rab9 prom act – Rab9 promoter activation. Huh7 Rab9 promoter-luciferase reporter, luminescence, 24 h. Potency, µM (titrated, usually from 9.22 µM), without a hit: at the highest dose activation, negative = inhibition, hits mostly activators. hit rate 2.8% among 320,000; further: % of control where 0% means no effect; nearly all actives have a fitted effect of over 60% in size
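Cells were plated at 1500 per well in reduced-serum medium with 10% FBS and left 2 h. Compound in DMSO was then added for 24 h at 37 °C. Reporter signal was read by luminescence after 10 min with luciferase detection reagent.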
SMN2 splice up – enhancers of SMN2 splice variant expression | hit rate 2.8% among 210,000 | HEK293 SMN2-luciferase splicing reporter, luminescence, 30-36 h | Potency, µM (highest dose often 46.1 µM), for inactives: at the highest dose activity change, positive = activation, actives largely listed as activators | AID 1458; further: % of control where 0% means no effect; nearly all actives have a fitted effect of over 55% in size
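qHTS luciferase splicing reporter: luminescence rises when SMN2 exon 7 is included in transfected HEK293 cells. Compound exposure lasted 30-36 h at 37C, with 4.5 mM final sodium butyrate as control, followed by a ONE-Glo read.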
* marks the source's active call; other numbers are inactive results; [ ] = remark or other dose. In the library only some 7.3% were active in any assay of this set; here they are far more common. The call rests on the fitted dose curve; in most records, active means well fitted curve in the direction sought with a large enough effect; inconclusive means small, poorly fitted or top-dose-only effect, or another doubt; inactive means no such curve, though single readings can be large; an effect the other way counts as inactive or inconclusive. Potency means the concentration at half of the fitted maximal effect.

What do the screens show for `CCc1ccc2nc(N3CCC(C(=O)N4CCC5(CC4)OCCO5)CC3)sc2c1`?
ELG1 genotox: inconclusive; Luc counter: 2%; NPC1 prom act: 0%; FLuc modulator: 9.5µM*; Rab9 prom act: 12%; SMN2 splice up: -83%

What do the screens show for `CCOc1ccc2nc(NC(=O)c3cccn(Cc4ccccc4C)c3=O)sc2c1`?
FLuc modulator: 15µM*

What do the screens show for `O=C(c1ccc(Cl)cc1)C1CCCN(Cc2cccc3cccnc23)C1` (stereo unspecified)?
ELG1 genotox: -7%; Luc counter: 5%; NPC1 prom act: 0%; FLuc modulator: -1%; Rab9 prom act: -5%

What do the screens show for `C/C(=N\OC(=O)NC(C)C)c1sc(-c2ccc(Cl)cc2)nc1C`?
ELG1 genotox: inconclusive; Luc counter: -20%; NPC1 prom act: inconclusive; FLuc modulator: 13µM*; Rab9 prom act: inconclusive; SMN2 splice up: inconclusive

What do the screens show for `Nc1nc(SCc2ccc(Cl)cc2Cl)n[nH]1`?
ELG1 genotox: 21µM*; Luc counter: -5%; NPC1 prom act: 20%; FLuc modulator: inconclusive; Rab9 prom act: 21%; SMN2 splice up: inconclusive

What do the screens show for `CCN(CC)c1ccc(/C=C/[N+](=O)[O-])cc1`?
ELG1 genotox: inconclusive; Luc counter: -1%; NPC1 prom act: -6%; FLuc modulator: 19µM*; Rab9 prom act: -3%; SMN2 splice up: 14%

Results for Cc1ccc(-n2c(C)nc3ccccc3c2=O)c(C)c1 ?
ELG1 genotox: -5%; NPC1 prom act: -1%; FLuc modulator: 0%; Rab9 prom act: 9%

How did Cc1nn(-c2ccccc2)c(Cl)c1/C=N\NC(=O)c1cnccn1 do in these assays?
ELG1 genotox: 14%; Luc counter: 2%; NPC1 prom act: 16%; FLuc modulator: 6µM*; Rab9 prom act: 22%; SMN2 splice up: inconclusive

What do the screens show for `Nc1ccc(Oc2cccc(Oc3ccc(N)cc3)c2)cc1`?
ELG1 genotox: -12%; Luc counter: 10%; NPC1 prom act: -21%; FLuc modulator: 19µM*; Rab9 prom act: -13%; SMN2 splice up: -50%

Results for O=C(CNC(=O)c1ccccc1)Nc1ccc(Br)cc1C(=O)c1ccccc1 ?
ELG1 genotox: -5%; Luc counter: 3%; NPC1 prom act: 0%; FLuc modulator: 2%; Rab9 prom act: -2%; SMN2 splice up: -9%

How did Cc1c(C(c2ccc(Br)cc2)c2c(O)c3ccccc3oc2=O)c(=O)n(-c2ccccc2)n1C (stereo unspecified) do in these assays?
ELG1 genotox: 6%; Luc counter: -1%; NPC1 prom act: -5%; FLuc modulator: 12µM*; Rab9 prom act: -7%; SMN2 splice up: -12%

What do the screens show for `O=C(Cc1ccccc1)OCC(=O)c1ccc(F)cc1`?
ELG1 genotox: 2%

What do the screens show for `O=C(Nc1ccc2ccccc2c1)c1nn(C23CC4CC(CC(C4)C2)C3)cc1Br`?
ELG1 genotox: -3%; Luc counter: -2%; NPC1 prom act: -4%; FLuc modulator: 0%; Rab9 prom act: 4%; SMN2 splice up: 3%

How did CC(Cc1ccccc1)NC(=O)Cc1ccc(N(C)C)cc1 (stereo unspecified) do in these assays?
ELG1 genotox: 2%; Luc counter: 2%; NPC1 prom act: 0%; FLuc modulator: 1%; Rab9 prom act: 1%; SMN2 splice up: 22%

What do the screens show for `Cn1c(O)c(C(c2ccncc2)c2c(O)n(C)c(=S)n(C)c2=O)c(=O)n(C)c1=S`?
ELG1 genotox: 0%; Luc counter: 19%; NPC1 prom act: -3%; FLuc modulator: 2%; Rab9 prom act: -13%; SMN2 splice up: 5%

What do the screens show for `O=C(c1ccccc1)c1cn(CC(=O)N2CCOCC2)c2ccccc12`?
ELG1 genotox: 1%; Luc counter: -2%; NPC1 prom act: 1%; FLuc modulator: 5%; Rab9 prom act: -1%; SMN2 splice up: -6%

What do the screens show for `O=C1NC(=O)c2c1c1c3ccccc3[nH]c1c1[nH]c3ccccc3c21`?
Luc counter: -1%[39.9 µM]

What do the screens show for `O=C1NC(=O)N(CCc2ccc(F)cc2)C(=O)/C1=C/c1ccco1`?
ELG1 genotox: 11%; Luc counter: -5%; NPC1 prom act: 0%; FLuc modulator: inconclusive; Rab9 prom act: -1%; SMN2 splice up: -15%

Results for CC(=Nc1ccc(F)cc1)c1c(O)n(C)c(=O)[nH]c1=O ?
ELG1 genotox: 5%; NPC1 prom act: -1%; FLuc modulator: 0%; Rab9 prom act: 4%

How did CCOC(=O)CNC(=O)CNC(=O)c1nn(-c2ccc(OC)c(Cl)c2)c(=O)c2ccccc12 do in these assays?
ELG1 genotox: -4%; Luc counter: 2%; NPC1 prom act: -1%; FLuc modulator: -4%; Rab9 prom act: 1%; SMN2 splice up: -57%

What do the screens show for `O=C1NC(=S)N(Cc2ccco2)C(=O)/C1=C\c1cccs1`?
ELG1 genotox: 0%; Luc counter: 5%; NPC1 prom act: -4%; FLuc modulator: 17µM*; Rab9 prom act: -8%; SMN2 splice up: -18%

Results for CC1CCN(CC(=O)c2ccc3c(c2)OCCO3)CC1 ?
ELG1 genotox: inconclusive; Luc counter: -1%; NPC1 prom act: inconclusive; FLuc modulator: 11µM*; Rab9 prom act: inconclusive; SMN2 splice up: 13µM*

Results for Clc1cccc(SC2CCNCC2)n1 ?
Luc counter: 1%; SMN2 splice up: 1%

What do the screens show for `COC(=O)c1ccc(-c2nc(-c3ccc(Br)o3)no2)cc1`?
ELG1 genotox: inconclusive; Luc counter: -12%; NPC1 prom act: 3.2µM*; FLuc modulator: 1.7µM*; Rab9 prom act: 4µM*; SMN2 splice up: 12%

What do the screens show for `On1ccccc1=S`?
ELG1 genotox: -53%; NPC1 prom act: -24%; FLuc modulator: 8.5µM*; Rab9 prom act: -36%

Results for O=C1/C(=C/c2ccc3c(c2)OCO3)N2CCC1CC2 ?
ELG1 genotox: 1%; Luc counter: -1%; NPC1 prom act: 4%; FLuc modulator: -11%; Rab9 prom act: 2%; SMN2 splice up: 18%
